# Laboratory results from PubChem BioAssay.
# Values without a mark were called inactive. No rule for the calls is given here.
# System: Aerobactin synthetase IucA (Klebsiella pneumoniae hvKP1)
# Assay: IucA enzyme inhibition, primary screen, biochemical, Spectrum library (AID 1346200);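 also: 100% = wells without compound and 0% = wells lacking enzyme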
# Conditions: malachite green pyrophosphate, A620, at 8 µM, active compounds read low
row,Compound,activity remaining
1,CC(=O)O[C@@H]1CC(=O)[C@@]2(C)C(CC(=O)[C@]3(C)C2CC[C@@]2(C)[C@H](c4ccoc4)OC(=O)C4OC423)C1(C)C (stereo not given in full),92.3%
2,C=CCCCCCCCCCCCC(O)CC(O)COC(C)=O (stereo not given),116%
3,Nc1nc2ncc(=O)[nH]c2c(=O)[nH]1,121%
4,CC[C@H]1CN2CCc3cc(OC)c(OC)cc3C2C[C@@H]1CC1NCCc2cc(OC)c(OC)cc21 (stereo not given in full),118%
5,Cc1cccc(N(C)C(=S)Oc2ccc3ccccc3c2)c1,116%
6,Cc1cc(CC(=O)O)n(C)c1C(=O)c1ccc(Cl)cc1,77.2%
7,CC[C@H]1OC(=O)[C@H](C)[C@@H](O[C@H]2C[C@@](C)(OC)[C@@H](O)[C@H](C)O2)[C@H](C)[C@@H](O[C@@H]2O[C@H](C)C[C@H](N(C)C)[C@H]2O)[C@](C)(O)C[C@@H](C)C(=O)[C@H](C)[C@@H](O)[C@]1(C)O,117%
8,C/C=C/CC(C)C(O)C1C(=O)NC(CC)C(=O)N(C)CC(=O)N(C)C(CC(C)C)C(=O)NC(C(C)C)C(=O)N(C)C(CC(C)C)C(=O)NC(C)C(=O)NC(C)C(=O)N(C)C(CC(C)C)C(=O)N(C)C(CC(C)C)C(=O)N(C)C(C(C)C)C(=O)N1C (stereo not given),113%
9,C=C1CCC(OC(C)=O)/C(C)=C/C[C@@H]2[C@@H]1CC2(C)C (stereo not given in full),103%
10,COc1cc(O)c2c(=O)cc(C)oc2c1CC=C(C)C,83.4%
11,COc1c2occc2c(OC)c2c(=O)cc(C)oc12,116%
12,NCCCC[C@H](N[C@@H](CCc1ccccc1)C(=O)O)C(=O)N1CCC[C@H]1C(=O)O,114%
13,NCCC(=O)N[C@@H](Cc1cnc[nH]1)C(=O)O,106%
14,CCN(CC)CCOc1ccc2c(c1)C(=O)c1cc(OCCN(CC)CC)ccc1-2,118%
15,COc1ccc2c(c1)OCC(Cc1ccc(OC)c(OC)c1)C2=O (stereo not given),95.4%
16,COc1cc(NS(C)(=O)=O)ccc1Cc1c2ccccc2nc2ccccc12,104%
17,C[C@]12C=CC(=O)C=C1CCC1C2[C@@H](O)C[C@@]2(C)C1CC[C@]2(O)C(=O)CO (stereo not given in full),119%
18,CC1(C)O[C@@H]2[C@@H](CO[C@@]3(COS(N)(=O)=O)OC(C)(C)O[C@@H]23)O1,115%

row,Compound,activity remaining
1,O=c1c(-c2ccc(O)cc2)coc2c(C3O[C@H](CO)[C@@H](O)[C@H](O)[C@H]3O)c(O)ccc12 (stereo not given in full),105%
2,CCOC(N)=O,107%
3,CCOc1ccc(C(=O)c2ccc(OC)c(O)c2O)cc1,109%
4,Nc1ccn(C2O[C@H](CO)[C@@H](O)[C@H]2O)c(=O)n1 (stereo not given in full),101%
5,CC(=O)O[C@]1(C(C)=O)CCC2C3C=C(C)C4=CC(=O)CCC4(C)C3CCC21C (stereo not given in full),98%
6,Cc1nc(N)cc(C[n+]2csc(CCO)c2C)n1,83.3%
7,CC(C)(O)CC[C@@H](O)[C@](C)(O)C1CC[C@@]2(O)C3=CC(=O)C4C[C@@H](O)[C@@H](O)C[C@]4(C)C3CC[C@]12C (stereo not given in full),102%
8,N=c1ccn2c(n1)O[C@@H]1C2O[C@H](CO)[C@H]1O (stereo not given in full),105%
9,CC(=O)NCCCCCC(=O)O,124%
10,C[C@]12C=CC(=O)C=C1CCC1C3C[C@@H](O)[C@](O)(C(=O)CO)[C@@]3(C)C[C@H](O)[C@@]12F (stereo not given in full),125%
11,CO[C@@]1(NC(=O)CSCC#N)C(=O)N2C(C(=O)O)=C(CSc3nnnn3C)CSC21 (stereo not given in full),98.6%
12,CC1/C(=N/O)C[C@@H]2C[C@H]1C2(C)C (stereo not given in full),110%
13,CC(=O)Oc1cc(C)c2c(c1C(OC(C)=O)OC(C)=O)Oc1c(c(C)c(OC(C)=O)c3c1C(OC(C)=O)OC3=O)OC2=O (stereo not given),96.1%
14,CC1Cc2ccccc2N1NC(=O)c1ccc(Cl)c(S(N)(=O)=O)c1 (stereo not given),101%
15,CC(=O)O[C@H]1CC[C@]2(C)C3CC[C@@]4(C)C(CC5O[C@@]6(CCC(C)CO6)[C@@H](C)C54)C3CC[C@@H]2C1 (stereo not given in full),84.2%
16,O=C(CCBr)N1CCN(C(=O)CCBr)CC1,107%
17,C=C1C(=O)[C@]23[C@H](O)[C@H]1CC[C@H]2[C@@]12COC3(O)[C@H](O)[C@@H]1C(C)(C)CC[C@@H]2O,98.4%
